D1 antag – antagonists of human D1 dopamine receptor | HEK293 TREx D1 cells, calcium flux, dopamine EC80; hits give low values | P21728 | AID 504652 | actives 3.2% (n = 360,000) | activity change, negative = inhibition, % at 10 µM; in the data active = activity change below about -30%; also: % is scaled to controls: 0 for no effect and ±100 for the full control effect
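Kinetic fluorescence of a calcium dye serves as the read-out. D1-expressing Hek293 Trex cells, induced overnight at 30 C, are exposed to compound for 180 s before an EC80 dopamine addition, then read 180 s further.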
TRHR agonist-1 – TRH receptor (human) agonism. P34981. TRHR cells, calcium flux fluo-8, FDSS agonist mode. activation, % at 2 µM. actives 0.18% (n = 360,000). AID 493084; in the data active = activation above about 30%; also: 0% is about no effect
Target sequence (P34981 whole entry, looked up): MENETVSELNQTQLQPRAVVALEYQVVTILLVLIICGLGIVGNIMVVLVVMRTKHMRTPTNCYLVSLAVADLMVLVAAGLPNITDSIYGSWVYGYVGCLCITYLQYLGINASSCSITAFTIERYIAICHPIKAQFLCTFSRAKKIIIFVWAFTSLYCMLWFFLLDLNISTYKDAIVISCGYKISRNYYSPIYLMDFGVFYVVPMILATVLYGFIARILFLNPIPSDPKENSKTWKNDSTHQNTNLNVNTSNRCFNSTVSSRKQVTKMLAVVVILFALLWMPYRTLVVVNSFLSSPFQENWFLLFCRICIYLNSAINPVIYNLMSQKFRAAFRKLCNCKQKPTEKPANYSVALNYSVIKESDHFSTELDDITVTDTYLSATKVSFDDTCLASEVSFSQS
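TRHR-expressing cells, plated overnight in medium with 10% serum, were loaded with fluo-8 calcium dye at room temperature. After a 10 s baseline, library compound was pin-added and calcium release was recorded kinetically (ex 480/em 530) as agonist response.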
TRHR enhancer-1 – TRH receptor (human) allosteric enhancement. enhancement, % at 2 µM. actives 0.66% (n = 360,000). TRHR cells, fluo-8 calcium fluorescence, EC20 TRH enhancement. AID 493056; in the data active = enhancement above about 30%; also: 0% is about no effect
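TRHR-expressing cells loaded with fluo-8 calcium dye were read kinetically (ex 480/em 530) during compound addition, then stimulated with an EC20 of TRH (10 nM final). Enhancement of the Gq-mediated intracellular calcium response was scored.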
D1 PAM – potentiators of human D1 dopamine receptor; P21728; HEK293 TREx D1 cells, calcium flux, dopamine EC20 potentiation; potentiation, % at 10 µM; actives 0.036% (n = 360,000); in the data active = potentiation above about 30%; also: 0% is about no effect
D1 ag – human D1 receptor agonism. HEK293 T-REx D1 cells, calcium flux, agonist mode. actives 1% (n = 360,000). AID 504660. activation, % at 2 µM. P21728; in the data active = activation above about 30%; also: 0% is about no effect
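Agonism was scored from calcium flux recorded over 180 s (1 read/s) after pintool compound addition, following a 10-cycle baseline. Cells were inducible force-coupled HEK293 TREx D1, plated overnight at 30 C and loaded with no-wash calcium dye.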
TRHR enhancer-2 – confirmation of human TRH receptor allosteric enhancers | shares compounds with TRHR enhancer-1 | TRH receptor cell assay, enhancer confirmation qHTS | activity change, negative = inhibition, % at 46.1 µM | 970 tested, under 10 active | AID 493076;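 also: compound effect scored on response to added TRH at EC20 of 10 nM; 0% is about no effect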
TRHR agonist-2 – confirmation of human TRH receptor agonists; shares compounds with TRHR enhancer-1; TRHR-expressing cells, agonist activation read-out; Potency, µM (top dose mostly 46.1 µM), inactives show top-dose activation, most hits filed as activators; actives 8% (n = 970); AID 493078; also: potency is read from the fitted curve at half-maximal effect; 0% is about no effect; nearly all actives have a fitted effect of over 75% in size
Active calls of the source: *; ? = inconclusive; . = not tested or not shown. In the library only some 4.6% were active in any assay of this set; here they are far more common. Unless noted, calls follow the shape of the dose curve; as a rule, active = well fitted curve in the direction sought with a large enough effect; inconclusive = small, poorly fitted or top-dose-only effect, or another doubt; inactive = no such curve, though single readings can be large; an effect the other way counts as inactive or inconclusive.

SMILES | D1 antag | TRHR agonist-1 | TRHR enhancer-1 | D1 PAM | D1 ag | TRHR enhancer-2 | TRHR agonist-2
CCN1CCN(Cc2c(O)ccc3c2O/C(=C\c2ccc(C)cc2)C3=O)CC1 | -1 | 26 | -6 | -7 | 19 | 7 | ?
C[N+](C)(C)CCOC(N)=O | 2 | 29 | 4 | -4 | 9 | 3 | 4%
CCN(CC)CCN(C(=O)c1ccc2c(c1)CCCC2)c1nc2c(C)cccc2s1 | 22 | 38* | 1 | -1 | 4 | -8 | 0%
Cc1cc(=O)[nH]c(SCC(=O)N2CCc3ccccc3C2)n1 | -2 | 28 | -1 | 5 | 3 | ? | -1%
CN(c1ccc(OCC(=O)OCC(=O)Nc2ccc(Br)cc2)cc1)S(=O)(=O)c1cccs1 | -11 | 1 | -4 | -6 | 6 | . | .
Cc1cccc(-c2nnn3c2nc(NCc2ccccc2)c2ccccc23)c1 | 6 | 0 | -5 | -2 | 2 | . | .
Brc1cc2c(cc1CSc1ncccn1)OCO2 | -2 | 0 | 46* | -4 | 21 | -9 | 2%
COc1ccc(-n2ncc3c2ncn2nc(-c4ccc(Cl)cc4Cl)nc32)cc1 | 4 | 1 | -3 | 5 | 1 | . | .
CCC1=NN(C(=O)c2ccc(Cl)cc2)C(O)(c2ccccc2)C1 (stereo unspecified) | -4 | 0 | -11 | -2 | 8 | . | .
Cc1ccc(C(=O)CSc2nnc(C(C)C)n2C)cc1C | 10 | -1 | 42* | 7 | 3 | -6 | -1%
COc1ccc(Cn2ccnc2SCC(=O)Nc2ccc(C)cc2C)cc1 | -10 | 0 | 6 | -3 | 0 | . | .
O=C(Nn1cnnc1)c1cccc(S(=O)(=O)N2CCOCC2)c1 | 1 | 102* | 5 | 0 | 7 | 5 | -1%
Cc1ccc(C)c(NC(=O)c2cc(-c3ccccc3O)n[nH]2)c1 | -22 | 1 | -1 | -7 | 2 | . | .
CC(C)c1ccc(OCC(O)CNC(C)c2ccccc2)cc1 (stereo unspecified) | 2 | 5 | 1 | 11 | 15 | . | .
O=C(COc1ncnc2ccccc12)Nc1ccc(S(=O)(=O)N2CCOCC2)cc1 | 1 | 0 | 43* | -4 | 0 | ? | 0%
COc1ccc(-c2nc(CNS(=O)(=O)c3ccc(C)cc3)cs2)cc1 | -3 | -2 | 6 | 0 | 13 | . | .
O=C(COC(=O)c1cnccn1)Nc1c(Cl)cc(Cl)cc1Cl | -3 | 1 | 47* | 2 | -1 | -2 | -1%
CC(=O)c1cccc(Nc2nc3ccccc3n3cnnc23)c1 | 3 | -1 | 15 | -2 | 0 | . | .
COc1cc(/C=C2\SC(=S)N(C(Cc3ccccc3)C(=O)O)C2=O)ccc1O (stereo unspecified) | -9 | 34* | 4 | 3 | 47* | 0 | ?
Cc1nc2nncn2c(NCc2ccc(F)cc2)c1C | -17 | 1 | -5 | -2 | 5 | . | .
COC(=O)c1cc(Nc2cc(C)c3c(O)cccc3n2)cc(C(=O)OC)c1 | -26 | 0 | 12 | -6 | 8 | . | .
Cc1ccc(C(=O)COC(=O)c2cc(=O)[nH]c3ccccc23)cc1 | -11 | -1 | 47* | -3 | 0 | 4 | 1%
O=C(NCc1cccc(Br)c1)C1CCCCN1S(=O)(=O)c1ccc(F)cc1 (stereo unspecified) | -19 | 0 | -13 | -3 | 3 | . | .
CC(=O)Nc1sc(/C(C#N)=C/c2ccc(Cl)c(Cl)c2)nc1-c1ccc(C)cc1 | -49* | 68* | -1 | -10 | 283* | -10 | 7.3µM*
CCOC(=O)N1CCC(Nc2nc(OC)nc(OC)n2)CC1 | 7 | 0 | 0 | -8 | 2 | . | .
Cc1c(NC(=O)C(C)OC(=O)c2c3c(nc4ccccc24)CCC3)c(=O)n(-c2ccccc2)n1C (stereo unspecified) | -7 | -1 | 49* | 3 | 1 | -6 | -1%
CC(=O)Nc1ccc(S(=O)(=O)NCCOc2ccc(Cl)cc2C)cc1 | -14 | 1 | 12 | 2 | 6 | . | .
Cc1ccc(-n2nc(C)c3c(C(=O)Nc4ccc(C)cc4Cl)cc(C)nc32)cc1 | -9 | 1 | -14 | -3 | 2 | . | .
Cc1ccc(NCC(=O)Nc2ccc(Br)cc2)cc1C | -48* | 0 | 70* | -7 | 5 | 4 | 0%
